Test results taken from PubChem BioAssay AID623868 (Vanderbilt High Throughput Screening Facility, 2012).
In all, about 2,100 compounds went through this assay and about 760 (36%) were called active. The list is a sample of the results. Values without a mark were called inactive.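 Rule for the calls: active = thallium-flux fluorescence traces judged by eye to show enhanced or reduced glutamate response, manual score 1 or -1, so both directions (some results past the limit were not filed as active); inactive = the rest, including fluorescent or raised-baseline compounds.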

Experiment: thallium influx changes without GIRK channels – cell-based, HEK-293 rmGlu8, no GIRK, thallium flux, counter-screen for GIRK activator project, confirmation (AID 623868);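 note: extra codes mark interference with 3 for fluorescent and 4 for baseline rise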
Settings: thallium flux fluorescence, at 10 µM, actives lie on both sides, codes: 1 enhancer, -1 blocker, 0 none, thallium stimulus containing EC20 glutamate

SMILES	manual score
CCCCN(CCCC)C(=S)N/N=C/c1c(C)[nH]n(-c2ccccc2)c1=O	1 (active)
Cc1sccc1C1C(C#N)=C(N)SC(N)=C1C#N	-1 (active)
Cn1c(CNc2nc3ccccc3n2CCN2CCCCC2)nc2ccccc21	0
COc1cc(NC(=O)Cn2nnc(-c3ccccc3N)n2)cc(OC)c1	0
COc1ccc(/C=C2\N=C(SC)NC2=O)cc1	1 (active)
Cc1ccc(C)c(NC(=S)NNC(=O)c2cc3c(s2)CCC(C)C3)c1 (stereo unspecified)	1 (active)
Cc1ccc(OC(=S)Nc2ccccc2)c(C)c1	0
Cc1cccc(OCCn2c(=S)[nH]c3ccccc32)c1	0
CCOC(=O)C(CC)n1cnc2c(nnn2-c2ccc(OC)cc2)c1=O (stereo unspecified)	-1 (active)
CCOc1ccccc1N1CCN(C(=O)c2cc3c(s2)CCC3)CC1	-1 (active)
CCOP(=O)(c1ccccc1)c1nc(-c2ccccc2C)oc1N1CCCCC1 (stereo unspecified)	0
FC(F)(F)c1cccc(NC(=S)NC2CCCC2)c1	0
CCCCN1C(=O)c2ccccc2C1C(=O)NC1CCCC1 (stereo unspecified)	0
Cc1ncoc1C(=O)Nc1ccc(Oc2ccccc2)cc1	0
O=C(c1csc2c1CCCC2)N1CCN(c2ccc(F)cc2)CC1	0
O=C(NNC(=O)c1cccnc1SCc1cccc([N+](=O)[O-])c1)c1ccccn1	1 (active)
CCOC(=O)c1c(-c2ccc(C)o2)csc1NC(=S)NC(=O)c1cccs1	0
CCOC(=O)C(C)Sc1nnc(-c2c[nH]c3ccccc23)n1C (stereo unspecified)	0
Cc1cc(C)c(-n2c(C)cc(/C=C3/NC(=O)NC3=O)c2C)c(C)c1	0
S=C(NCc1ccc(Cl)cc1Cl)Nc1ccccc1	0
CCc1cc2cc(C)ccc2nc1SCC(=O)N1CCN(C(=O)c2ccco2)CC1	0
COCCN(C(=O)Cc1cccs1)C(C(=O)NCc1ccc(OC)cc1)c1ccccc1 (stereo unspecified)	0
CC(C)Cn1cnc2sc3c(c2c1=N)CCCC3	0
CCC1CCCCN1C(=O)CSc1nnc(-c2ccco2)o1 (stereo unspecified)	0
CCN1CCCC1CNC(=O)CSCc1nc(-c2ccccc2C)oc1C (stereo unspecified)	0
O=c1c(-c2ccccc2)nc(-c2ccccc2)cn1O	1 (active)

SMILES	manual score
CCOC(=O)C1=C(C)NC2=C(C(=O)C(C(=O)OCC)C(c3cccc(OC)c3)C2)C1c1ccccn1 (stereo unspecified)	-0.5
Cc1ccc(NC(=O)c2cc(NC(=O)CCC(=O)O)ccc2N2CCCCC2)cc1	0
CN(c1ccccc1C(=O)Nc1ccccc1C(=O)NCc1ccco1)S(C)(=O)=O	0
CCN(CC)C(=O)COc1ccc2oc(C)c(C(=O)OC)c2c1	0
COc1ccc(NC2=Nc3cccc4cccc2c34)cc1OC	0
CCN(CC)CCn1c(NC(=O)c2ccc(Cl)cc2)nc2ccccc21	0
CC(C)Oc1ccc(C2CC(=O)N(c3ccccc3)C2=O)cc1 (stereo unspecified)	0
COc1ccc(OCC(=O)NNC(=O)C(=O)Nc2ccc(C)cc2)cc1	1 (active)
N=C1/C(=C/c2cccs2)C(=O)N=C2SN=C(SCc3ccccc3)N12	1 (active)
Cc1ccccc1NC(=S)NC(=O)CCc1ccccc1	1 (active)
COc1ccc(OCCCN2CCCCCC2)cc1	0
Cc1ccc(/C=N/n2c(-c3cccs3)n[nH]c2=S)cc1	1 (active)
CCC1=NN(C(=O)c2cccc(Br)c2)C(O)(c2ccc(Br)cc2)C1 (stereo unspecified)	1 (active)
CCCCn1c(NC(=O)c2ccccc2Cl)c(C#N)c2nc3ccccc3nc21	0
CCOc1ccccc1Cn1c(=O)oc2ccc(C)cc21	0
COc1ccc(C2C(C(N)=O)=C(C)Nc3nc(-c4cccc(Cl)c4)nn32)cc1OC (stereo unspecified)	0
Cc1sc2ncnc(SCc3ccco3)c2c1C	0
CCCN1CCC(NC(=O)Nc2ccc(F)cc2F)CC1	0
FC(F)(F)c1ccc2nnc(-c3c(Cl)cccc3Cl)n2c1	0
O=C(NC(=S)Nc1ccccc1N1CCCC1)c1ccc(-c2cccc([N+](=O)[O-])c2)o1	0.5
CCOc1ccc(Nc2ncnc(N)n2)cc1	0
Cc1ccccc1NC1=C(Cl)C(=O)OC1OC(=O)c1ccco1 (stereo unspecified)	-1 (active)
Cc1cc(/C=c2/sc3nc4ccccc4n3c2=O)c(C)n1-c1ccccn1	0
CCCCn1c(CN(Cc2ccccc2)Cc2ccccc2)nc2c1c(=O)n(C)c(=O)n2C	0
COCCn1nnnc1C(c1ccccc1)N1CCN(c2ccccc2)CC1 (stereo unspecified)	0
O=C(COc1ccccc1)NC(=S)Nc1cccc([N+](=O)[O-])c1	1 (active)

SMILES	manual score
Cn1c(-c2ccc(-c3ccccc3)cc2)c[nH]c1=S	0
Cc1nccn1CCc1nc(N)nc(N)n1	0
Fc1cc(Br)ccc1NC(=S)NCCc1ccccc1	0
O=C(NC(=S)N1CCN(c2ccc(C(F)(F)F)cc2[N+](=O)[O-])CC1)c1cccs1	1 (active)
O=c1[nH]c2ccc(Cl)cc2c(=O)n1Cc1ccco1	0
O=C1OCCC1Sc1nc2cc(Cl)ccc2n1Cc1ccccc1 (stereo unspecified)	1 (active)
O=C(Nc1nnc(-c2ccc3c(c2)CCCC3)o1)c1ccc(Cl)cc1Cl	1 (active)
S=C(NN=C1C2CC3CC(C2)CC1C3)Nc1ccccc1	1 (active)
Cc1oc(-c2ccccc2)nc1CS(=O)CC(=O)O (stereo unspecified)	1 (active)
COC(=O)[C@H](CC(C)C)NC(=O)Nc1ccc2c(c1)OCCO2	0
COc1ccc(C(=O)N2C(=S)NC(=O)/C2=C\c2ccc(C)cc2)cc1	0.5
CCOC(=O)c1c(NC(=S)Nc2ccccc2)sc2c1CCCCC2	1 (active)
O=C(Nc1ccc2oc(-c3ccncc3)nc2c1)c1c(F)c(F)c(F)c(F)c1F	0
Cc1ccc(NC(=O)Cc2c(Cl)cccc2Cl)cc1S(=O)(=O)N(C)C	0
CC(C)CNC(=S)NC(=O)c1ccc(Cl)cc1Cl	1 (active)
O=C(NC(=S)N1CCCc2ccccc21)c1ccc([N+](=O)[O-])cc1	1 (active)
Cc1c(C2Nc3ccccc3NC3=C2C(=O)CC(C)(C)C3)cnn1C (stereo unspecified)	0
CC1(C)Cc2ccccc2-c2nnc(SCC(=O)N3CCN(c4ccccc4)CC3)n21	0
CC(C)NC(=O)c1nc2ccccc2s1	0
S=c1[nH]nc(-c2ccccn2)n1/N=C/c1ccc(Br)s1	1 (active)
O=C(NCCCn1ccnc1)Nc1ccc(Cl)c(Cl)c1	0
C=CCn1c(SCC(=O)Nc2sc(C)c(C)c2C(=O)OCC)nnc1-c1sc(N)nc1C	-1 (active)
O=C1/C(=C\c2ccccn2)SC(=S)N1Nc1ncc(C(F)(F)F)cc1Cl	0
O=C(Nc1ccccc1C(=O)N/N=C/c1ccco1)c1ccccc1	1 (active)
Cc1cccc(NC(=S)NNC(=O)c2csc3c2CCC(C)C3)c1 (stereo unspecified)	1 (active)
O=C(Nc1nc(=O)c2ccccc2s1)c1ccccc1	1 (active)

SMILES	manual score
Cc1ccc(OCC(O)Cn2c(=N)n(CCN3CCCCC3)c3ccccc32)cc1 (stereo unspecified)	0
CC(Oc1ccc(Cl)cc1)C(=O)N/N=C/c1ccsc1 (stereo unspecified)	0
O=C(NCc1ccccc1)c1ccc2c(=O)n(CCCN3CCCC3=O)c(=S)[nH]c2c1	0
Cc1ccc(-c2csc3ncnc(N4CCN(C(=O)c5ccccc5)CC4)c23)cc1	0
CCOC(=O)N1CCN(c2c(F)cc3[nH]c(=S)[nH]c3c2Br)CC1	0
O=C(Cc1ccccc1)Nc1nc(-c2cccs2)cs1	0
CC(C)CC(=O)NC(=S)Nc1nc(-c2cccc3ccccc23)cs1	0
Cc1cccn2c(=O)c3cc(C#N)c(=NC(=O)c4cccnc4)n(CC4CCCO4)c3nc12 (stereo unspecified)	3
CCCOc1cccc(-c2cc(-c3n[nH]c(=S)n3CC)c3ccccc3n2)c1	1 (active)
CCN1CCCC1CNC(=O)C1CCN(Cc2nc(-c3cccc(Br)c3)oc2C)CC1 (stereo unspecified)	0
O=C(NC(=Nc1ccccc1)N1CCOCC1)Nc1ccccc1	0
CC(=O)Oc1ccc(N(C(C)=O)S(=O)(=O)c2cccs2)c2ccccc12	0
Cc1ccc(C)c(NC(=S)c2nc3ccccc3s2)c1	1 (active)
CCOc1ccc(-n2c(Cc3cc(=O)[nH]c(=O)[nH]3)nnc2SC(C)C(=O)OC)cc1 (stereo unspecified)	0
CCC(CC)c1nnc(NC(=O)c2ccc3ccccc3n2)s1	1 (active)
COc1cc2c(cc1NC(=O)COc1ccccc1OC)oc1ccccc12	0
N#C/C(=N\Nc1ccc(Cl)cc1)C(=O)c1ccccc1	-1 (active)
O=C(NCCN1CCN(C(=O)Nc2ccccc2)CC1)Nc1ccccc1	0
CC(=O)C1=C(C)NC(SCc2ccc(C#N)cc2)=C(C#N)C1c1ccco1 (stereo unspecified)	0
CC(C)(C)NC(=O)C(c1ccncc1)N(C(=O)c1csnn1)c1ccccc1 (stereo unspecified)	0
O=C(/C=C/c1ccccc1)NC(NC(=S)Nc1cccc(Cl)c1)C(Cl)(Cl)Cl (stereo unspecified)	0
COc1cc(/C=C2/C(=O)N=C(N)N2C)cc(OC)c1OC	0
CCCCn1c(SCC(N)=O)nc2c(sc3ccccc32)c1=O	1 (active)
